Screens as filed in PubChem.
This is a sample that favours compounds with a hit; in the whole collection about 3.5% have one here.
Pf apPOL block: Pf-apPOL DNA polymerase inhibition. Recombinant Pf-apPOL, molecular beacon fluorescence, 1.5 h. inhibition, % at 10 µM. 0.25% of 210,000 active. AID 1794808
mHTT CaM bind: mHTT-calmodulin interaction abrogation | AID 1671202 | 3.6% of 190,000 active | inhibition, % at 15 µM | P42858 | AlphaScreen His-mHTT/GST-CaM binding, luminescence;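 note: 0% = both proteins with DMSO and 100% = one protein alone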
* = called active by the depositor; i = inactive; · = no result shown. Cut-off read from the data, not from the text of the source: active = inhibition above about 50%; inactive = the rest.

SMILES | Pf apPOL block | mHTT CaM bind
O=[N+]([O-])c1cccc(/C=C/c2nc(C=Nc3ccccc3)c(O)o2)c1 | 1 | -2
O=S(=O)(c1ccc(-c2csc(=Nc3ccccc3)n2CCCO)cc1)N1CCOCC1 | -9 | 43
O=C1C2C3c4ccccc4C(/C=N/O)(c4ccccc43)C2C(=O)N1c1ccc(Br)cc1 (stereo unspecified) | 3 | i
COc1ccc(CNc2cc(-c3ccccc3)ccc2OC)cc1O | -5 | 76*
CC(=O)Nc1ccc(N=Cc2cc(C)cc(I)c2O)cc1 | -7 | 65*
CC(O)(CNC(=O)Cc1ccc(F)cc1)c1ccco1 (stereo unspecified) | 0 | -13
Cc1ccc(C(=O)c2ccccc2)cc1[N+](=O)[O-] | -9 | -5
Cc1cccc(NC(=O)Cc2nc(-c3ccccc3)n[nH]2)c1C | -2 | 5
CC1(C)CC(=O)C2=C(C1)OC(N)=C(C#N)C2c1ccc(F)cc1 (stereo unspecified) | -6 | 4
Cc1cccc(C)c1N=Cc1[nH]c2ccc(Br)c(Cl)c2c1O | -100 | 12
COc1ccc2c(c1)c(CN1CCC(C(=O)NCCCN3CCCC3)CC1)cn2C | 1 | 20
COc1cccc(C(=O)Nc2cccc(-c3nc4ccccc4s3)c2)c1 | 0 | -6
O=c1c2ccccc2nc2c3ccccc3c(NCc3ccco3)nn12 | -2 | 65*
O=C1C(Nc2ccccc2)=C(NS(=O)(=O)c2ccccc2)C(=O)c2ccccc21 | 0 | 16
O=c1[nH]c(/C=C/c2cccnc2)nc2ccccc12 | -4 | 100*
NC(=O)CC12CC3CC(C1)CC(c1ccccc1)(C3)C2 | -9 | 4
CCC(=O)N1CCCC(c2ccnc(Nc3ccc(C)cc3)n2)C1 (stereo unspecified) | -12 | 56*
CCC(=O)NCc1csc(C2CCN(C(=O)c3ccc(C)cc3)CC2)n1 | -3 | 4
Cc1c(NC(=O)c2ccccc2I)cccc1-c1nc2ccccc2s1 | -4 | 4
CCc1ccc(NC(=O)N2CC(CC)Oc3ccccc32)cc1 (stereo unspecified) | -3 | -11
CC1CCN(C(=O)c2ccc3ncnc(N4CCCC4)c3c2)CC1 | -2 | 4
c1ccc(OCCOc2ccc(-c3cc(C4CCNCC4)[nH]n3)cc2)cc1 | 8 | 62*
CCCC(=O)N1CCCC(COc2ccc(C(=O)NC3CC3)cc2)C1 (stereo unspecified) | 4 | 0
CN(C)c1ccc(NC(=O)CN2CCC(c3nc(-c4ccccc4Cl)no3)CC2)cc1 | -2 | 66*
CNC(=O)N1CCCC(c2cccc(C(=O)N3CCN(c4cccc(Cl)c4)CC3)c2)C1 (stereo unspecified) | -7 | 98*
SMILES | Pf apPOL block | mHTT CaM bind
Cc1ccc(SC(c2ccco2)C2CCCCC2=O)cc1 (stereo unspecified) | -7 | -12
CCOc1ccc(NC(=O)N2CCc3[nH]cnc3C2c2ccccn2)cc1 (stereo unspecified) | -7 | 94*
Cc1ccc2[nH]c3c(c2c1)CCC3O (stereo unspecified) | -4 | 78*
O=C(O)c1ccc2c3c1C1C=CCC1CN3CC1CC=CC21 (stereo unspecified) | 12 | 16
O=C(c1ccc(Cn2cncn2)cc1)N1CCc2ccccc2C1 | -10 | 3
COc1cc(OC)c(OC)cc1C=C1Oc2c(ccc(O)c2CN(C)C)C1=O | -1 | 5
O=C(NCc1ccc(Cl)cc1)C1CCc2sc(C(=O)N3CCCC3)cc2C1 (stereo unspecified) | -5 | 2
COc1ccc(OCC(O)CN(C(C)C)C(C)C)cc1 (stereo unspecified) | -5 | -4
COc1ccc(NC(=O)C2CCN(c3cc(C(=O)N4CCCC4)ccn3)CC2)cc1OC | -3 | 32
Cc1ccccc1C(=O)CC(=O)c1ccccc1O | -2 | 50*
Cn1c(=NC(=O)c2ccc(S(=O)(=O)N3CCCCC3)cc2)sc2cc(F)ccc21 | -2 | -6
O=C(CSc1cn(Cc2ccc(Cl)cc2)c2ccccc12)Nc1ccc2c(c1)OCO2 | -3 | 64*
CN(C)c1ccc(C(=O)Nc2nnc(-c3ccc(Br)cc3)o2)cc1 | -30 | 60*
Cn1c(N2CCC(C(=O)Nc3ccccc3)CC2)cc(=O)n(C)c1=O | -1 | 42
O=C(NC1CC1)c1ccc(OCC2CCCN2C(=O)c2ccccc2F)cc1 (stereo unspecified) | -3 | -10
O=C(Oc1ccc2c(c1)OC(=Cc1ccco1)C2=O)c1ccco1 | 5 | 24
O=C(Nc1c2c(nn1-c1ccc([N+](=O)[O-])cc1)CSC2)c1ccc([N+](=O)[O-])cc1 | -3 | 5
O=C1/C(=C/c2cc([N+](=O)[O-])c(Cl)cc2Cl)Sc2ccccc21 | 4 | 19
COc1cc2c(cc1OC)C(C(=O)NCc1ccc(F)cc1)C(c1cccs1)N(C)C2=O (stereo unspecified) | 2 | 3
CCN1CCN(C(=O)Cn2cc(C)sc2=NC(=O)c2cccc(Cl)c2)CC1 | 0 | 13
Cc1nc2sccn2c(=O)c1NC(=O)c1cccc(Cl)c1 | -1 | -5
